The campaign covered roughly 360,000 compounds. About 7,500 (2.1%) were called active. About 8% were inconclusive and are not listed. Shown is part of a subset that was picked to be rich in actives. Unmarked numbers belong to inactive results. Calls follow the shape of the dose curve; as a rule, active = well fitted cell-killing curve with a large enough effect; inconclusive = small, poorly fitted or top-dose-only effect, or effect the other way, or another doubt; inactive = no such curve, though single readings can be large or run the other way.
assay: qHTS for induction of synthetic lethality in tumor cells producing 2HG: qHTS for the HT-1080-IDH1KD cell line; settings: HT-1080 IDH1 knockdown viability, ATP luminescence, 48 h; series mostly up to 46.1 µM; activity, negative = toxicity: at the top concentration;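 as to activity, negative = toxicity: 0% = DMSO wells and -100% = cell-free medium wells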
Outline: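 In this qHTS, HT-1080 cells depleted of IDH1 are exposed for 48 h at 37 °C to compound titrations. Toxicity is scored from CellTiter-Glo luminescence, with DMSO as full viability and medium alone as none.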
Potency is read from the fitted curve at half-maximal effect.

Compound	activity, negative = toxicity [%]	Potency
CC(=O)Nc1ccc(S(=O)(=O)NNC(=O)CCc2ccccc2)cc1	-5.47	–
COc1cc2ccccc2cc1C(=O)N1CCOCC1	2.75	–
O=C(C[C@H]1CC[C@H]2[C@@H](COC[C@H](O)CN2C(=O)c2ccccn2)O1)N1CCN(c2ccccc2)CC1	11.2	–
CC(C)NC(=O)C1(C)CCCCN1Cc1cccc(C(F)(F)F)c1 (centres undefined)	13.6	–
Nc1c(C(=O)NCc2ccccc2)nnn1Cc1cccc(Cl)c1	–	14.6 µM (active)
CCc1ccccc1NC(=O)CN1CCN(C(=O)c2cc(C3CC3)nn2-c2ccccc2)CC1	-0.558	–
CN(C)C(=O)c1cccc(-c2cnc3c(NC=O)cc(-c4ccc(F)cc4)cn23)c1	–	23.1 µM (active)
FC(F)(F)c1ccccc1Cc1c(-c2ccccc2)nc2c3ccccc3ccn12	0.112	–
Cn1cccc1/C=N/NC(=O)c1ccc(OC(F)(F)C(F)F)cc1	-9.71	–
C=CCOc1ccccc1/C=N/NC(=O)Cc1ccccc1	5.83	–
C/C(CC1CC(C)(C)OC1=O)=N/Nc1nc(-c2ccccc2)cs1 (centres undefined)	-19.8	–
COC(=O)[C@]12CCCCC=C1N(Cc1ccc3c(c1)OCO3)C(=O)[C@H](CC(=O)NCc1cccs1)C2	-12.8	–
CC(=O)c1ccc(Oc2cc(C)nc(-n3nc(C)cc3C)n2)cc1	–	4.61 µM (active)
COc1ccc(/C=N/NC(=O)CNC(=O)c2ccc(S(=O)(=O)N3CCCC3)cc2)c(OC)c1	-1.07	–
CCNC(=O)C1(C)CCCN(Cc2noc(-c3ccccc3OC)n2)C1 (centres undefined)	29.5	–
CC(OC(=O)c1cccnc1Cl)C(=O)NC1CCCCC1 (centres undefined)	-0.365	–
C[C@H]1NS(=O)(=O)c2cc(Cl)ccc2O[C@@H]1c1ccccc1	3.06	–
CCOc1c(OC)cc(C2C(C#N)=C(N)Oc3n[nH]c(-c4ccncc4)c32)cc1OC (centres undefined)	16.6	–
Cc1cccc(NC(=O)c2nnn(-c3cccc(C(F)(F)F)c3)c2N)c1	-17.8	–
COc1ccc(C(=O)N2CC3(C)CC2CC(C)(C)C3)cc1OC (centres undefined)	-4.16	–
COc1cc2c(cc1OC)CN(C(=O)c1cc(=O)c3ccccc3o1)CC2	–	5.8 µM (active)
CC1CC(C)CN(CCOc2cccc3ccccc23)C1 (centres undefined)	-7.97	–
COc1cc(CN2CCC(n3nccc3NC(=O)CCCc3ccccc3)CC2)ccc1O	-11.8	–
COc1ccc(NC(=O)CN(C)C(=O)c2ccc(COc3ccccc3)o2)cc1	8.48	–
